# PubChem BioAssay
# The source made the active and inactive calls. Rule as the data show it, unless noted: active = inhibition above about 80%; inactive = the rest.
# Columns and labels:
# [1] = viability loss with induced miR-34 in A549 – imaging, A549 dox-inducible miR-34, nuclei and caspase counts, primary screen (AID 1347080;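 active = compounds whose cell count with miR-34 switched on is under 0.7 times the count with it off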); conditions: A549 miR-34 inducible, Hoechst nuclei count, 48 h
# [2] = MELAS cybrid and Rieske KO viability enhancers – cell-based, MELAS cybrids, Rieske KO mouse fibroblasts, CellTiter-Glo, primary screen (AID 1508586;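 active = mean z-score across replicates of 1.96 or higher in either the MELAS or the Rieske mutant cell line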;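 also: z relative to plate mean and SD of compound and empty wells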); conditions: low glucose
# [3] = growth inhibition, single agent or in combination, cell-based, chromothripsis tumors, cisplatin or BGB combos (AID 1671449); conditions: LFS_MB_P medulloblastoma cells;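 also: cells exposed for 96 hours; 0% = vehicle DMSO and 100% = killing by high DMSO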
# [4] = growth inhibition, single agent and combos, cell-based, chromothripsis tumors, cisplatin or BGB combos (AID 1671450); conditions: HDN33 neuroblastoma cells, stronger effect = higher value;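 also: cells exposed to compound for four days; 0% = vehicle DMSO and 100% = cell killing by high DMSO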
# [5] = growth inhibition, single agents and combos, ICB984, cell-based, cisplatin or BGB combos, synergistic combos for chromothripsis tumors (AID 1671451; call rule not given here;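 also: cells exposed for 96 hours before readout; 0% = vehicle DMSO and 100% = killing by high DMSO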); conditions: ICB984 medulloblastoma cells, drug combinations, stronger effect = higher value
# [6] = growth inhibition, single agents and combos, LFS_MB_1R, cell-based, cisplatin or BGB combos, synergistic combos for chromothripsis tumors (AID 1671452); conditions: LFS_MB_1R medulloblastoma cells, stronger effect = higher value;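 also: cells exposed for 96 hours before readout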
# [7] = growth inhibition, single agents and combos, HTB85, cell-based, BGB or cisplatin IC20 combos, synergistic combos for chromothripsis tumors (AID 1671453); conditions: HTB85 osteosarcoma cells, drug combinations, stronger effect = higher value;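 also: cells exposed for 96 hours before readout; 0% = vehicle DMSO and 100% = high DMSO killing control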
# [8] = growth inhibition, single agents and combos, CRL2098, cell-based, BGB or cisplatin IC20 combos, synergistic combos for chromothripsis tumors (AID 1671454); conditions: CRL2098 osteosarcoma cells, drug combinations, stronger effect = higher value;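 also: cells exposed for 96 h before readout; 0% = vehicle DMSO and 100% = killing by high DMSO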
# [9] = growth inhibition, single agents and combos, HD-MB03, cell-based, BGB or cisplatin IC20 combos, synergistic combos for chromothripsis tumors (AID 1671455; in the data active = inhibition above about 83%;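 also: 0% = vehicle DMSO and 100% = high DMSO as cytotoxic control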); conditions: HD-MB03 medulloblastoma cells, stronger effect = higher value
# [10] = growth inhibition, single agents and combos, UWB1.289, cell-based, BGB or cisplatin combos, synergistic combos for chromothripsis tumors (AID 1671456); conditions: UWB1.289 ovarian carcinoma cells, stronger effect = higher value;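 also: cells exposed to compound for four days; 0% = vehicle DMSO and 100% = killing by high DMSO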
# [11] = growth inhibition, single agents and combos, LFS_MB_2R, cell-based, cisplatin combos, synergistic combos for chromothripsis tumors (AID 1671457); conditions: LFS_MB_2R medulloblastoma cells, stronger effect = higher value;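 also: cells exposed to compound for four days before readout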
# [12] = growth inhibition, MDA-MB-436, cell-based, BGB or cisplatin combos, synergistic combos for chromothripsis tumors (AID 1671458; call rule not given here;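 also: cells exposed for 96 hours; 0% = vehicle DMSO and 100% = killing by high DMSO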); conditions: MDA-MB-436 breast carcinoma growth inhibition, drug combinations, stronger effect = higher value
# [13] = UWB1.289_BRCA1 ovarian cancer growth, cell-based, BGB or cisplatin combinations (AID 1671459); conditions: UWB1.289 BRCA1 ovarian carcinoma, drug combinations, stronger effect = higher value
# [14] = drug combination toxicity in non-malignant astrocytes – cell-based, BGB or cisplatin IC20 combos, cytotoxicity control for chromothriptic childhood tumor combination screen (AID 1671460); conditions: Human astrocytes, viability inhibition, drug combinations, at 0.5 µM, stronger effect = higher value;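 also: cells exposed to compounds for 96 hours before viability readout; 0% = vehicle and 100% = killing control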
# [15] = BT084 cell growth, single and combined drugs, ICGC_MB145, cisplatin and BGB IC40 combos (AID 1671461); conditions: BT084 medulloblastoma cells, drug combinations, stronger effect = higher value;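 also: cells exposed to drugs for 96 hours; 0% = vehicle DMSO and 100% = high DMSO full killing control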
# [16] = RCMB18 cell growth, single agent and combined, cisplatin and BGB IC40 combos (AID 1671462); conditions: RCMB18 medulloblastoma cells, stronger effect = higher value;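 also: cells exposed to compound for four days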
# [17] = CRL1545 cell growth, single agent and combined, cisplatin and BGB IC20 combos (AID 1671464); conditions: CRL1545 osteosarcoma cells, stronger effect = higher value;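 also: cells exposed to compound for 96 hours before readout; 0% = vehicle DMSO and 100% = high DMSO killing control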
# [18] = measured here: combination with BGB IC40, at 0.05 µM
# [19] = measured here: with BGB IC20 combination, at 0.5 µM
# [20] = measured here: with cisplatin IC20 combination, at 0.5 µM
# [21] = measured here: combination with cisplatin, at 0.5 µM
# [22] = measured here: combination with cisplatin, at 5 µM
smiles,measurement,setting,value
O=c1[nH]c(=O)n(C2CC(O)C(CO)O2)cc1I (centres undefined),fold change,"[1]; stronger effect = lower value, cell number ratio, induced over uninduced",0.851 (inactive)
same,fold change,[1]; measured here: relative caspase fold change +Dox/-Dox,0.749
same,cell count,"[1]; measured here: total cells with miR-34 induction, stronger effect = lower value",6980
same,cell count,[1]; measured here: total cells without miR-34 induction,8200
same,z-score,"[2]; MELAS cybrid survival, CellTiter-Glo 48 h, stronger effect = higher value",-0.224 (inactive)
same,z-score,"[2]; Rieske KO mouse fibroblast survival, CellTiter-Glo 72 h",-0.483
same,inhibition,"[3]; at 0.5 µM, stronger effect = higher value",4.71% (inactive)
same,inhibition,"[3]; measured here: combination with BGB IC20, at 0.005 µM",8.42%
same,inhibition,"[3]; measured here: combination with BGB IC40, at 0.005 µM",-21.4%
same,inhibition,[3]; [18],12.9%
same,inhibition,"[3]; measured here: combination with cisplatin, at 0.5 µM, stronger effect = higher value",-5.31%
same,inhibition,"[3]; measured here: combination with cisplatin, at 5 µM, stronger effect = higher value",2.43%
same,inhibition,"[4]; BGB combo, at 5 µM",9.54%
same,inhibition,[4]; at 0.5 µM,-18.4% (inactive)
same,inhibition,"[4]; cisplatin combo, at 5 µM",3.9%
same,inhibition,[4]; [19],-28.5%
same,inhibition,[4]; [20],-14%
same,inhibition,"[4]; single agent, at 5 µM",24%
same,inhibition,"[5]; BGB IC20 combo, at 0.005 µM",-15.6%
same,inhibition,"[5]; BGB IC40 combo, at 0.005 µM",-20.9%
same,inhibition,"[5]; BGB IC40 combo, at 0.05 µM",-13.7%
same,inhibition,[5]; at 0.5 µM,-8.85% (inactive)
same,inhibition,"[5]; cisplatin combo, at 0.05 µM",-13.7%
same,inhibition,"[5]; cisplatin combo, at 0.5 µM",-12.8%
same,inhibition,"[5]; cisplatin combo, at 5 µM",-9.03%
same,inhibition,"[5]; measured here: 5 uM single agent, at 5 µM",4.46%
same,inhibition,[6]; at 0.5 µM,-47.8% (inactive)
same,inhibition,[6]; [18],-9.63%
same,inhibition,[6]; [21],-105%
same,inhibition,[6]; [22],-24%
same,inhibition,[7]; at 0.5 µM,-28.2% (inactive)
same,inhibition,"[7]; measured here: with BGB IC20, at 0.5 µM",-26.8%
same,inhibition,"[7]; measured here: with BGB IC20, at 5 µM",-4.26%
same,inhibition,"[7]; measured here: with cisplatin IC20, at 0.5 µM",-39.9%
same,inhibition,"[7]; measured here: with cisplatin IC20, at 5 µM",-31.8%
same,inhibition,"[7]; single agent, at 5 µM",-17.4%
same,inhibition,[8]; at 0.5 µM,-42.2% (inactive)
same,inhibition,"[8]; measured here: combination with BGB at IC20, at 0.5 µM",-45.9%
same,inhibition,"[8]; measured here: combination with cisplatin at IC20, at 0.5 µM",-41.5%
same,inhibition,[9]; at 0.5 µM,-7.04% (inactive)
same,inhibition,"[9]; measured here: combo with BGB at IC20, at 0.5 µM",-3.12%
same,inhibition,"[9]; measured here: combo with cisplatin at IC20, at 0.5 µM",-7.71%
same,inhibition,[10]; at 0.5 µM,-5.21% (inactive)
same,inhibition,"[10]; measured here: inhibition with BGB combination, at 0.05 µM",-13.3%
same,inhibition,"[10]; measured here: inhibition with cisplatin combination, at 0.05 µM",-14.8%
same,inhibition,[11]; at 0.5 µM,-2.58% (inactive)
same,inhibition,[11]; [21],4.62%
same,inhibition,[11]; [22],-3.61%
same,inhibition,[12]; at 0.5 µM,-9.35% (inactive)
same,inhibition,"[12]; measured here: BGB combination, at 0.5 µM",-10.8%
same,inhibition,"[12]; measured here: BGB combination, at 5 µM",-16.9%
same,inhibition,"[12]; measured here: cisplatin combination, at 0.5 µM",-22.4%
same,inhibition,"[12]; measured here: cisplatin combination, at 5 µM",-10.7%
same,inhibition,"[13]; BGB combination, concentration series, at 5 µM",0.385%
same,inhibition,[13]; at 0.5 µM,-5.4% (inactive)
same,inhibition,"[13]; cisplatin combination, concentration series, at 5 µM",-6.29%
same,inhibition,[14],-11.4% (inactive)
same,inhibition,[14]; measured here: combo with BGB IC20,-7.44%
same,inhibition,[14]; measured here: combo with cisplatin IC20,-19.9%
same,inhibition,[15]; at 0.5 µM,-4.3% (inactive)
same,inhibition,"[15]; cisplatin combination, at 0.5 µM",-7.3%
same,inhibition,"[15]; cisplatin combination, at 5 µM",-44.5%
same,inhibition,"[15]; measured here: BGB IC40 combination 0.05 uM, at 0.05 µM",12.9%
same,inhibition,"[15]; single agent, at 5 µM",-7.11%
same,inhibition,[16]; at 0.5 µM,-5.93% (inactive)
same,inhibition,"[16]; cisplatin combo, at 5 µM",-28.2%
same,inhibition,"[16]; measured here: BGB IC40 combination, at 0.05 µM",-1.89%
same,inhibition,[16]; [21],-10.4%
same,inhibition,"[16]; single agent, at 5 µM",-39.8%
same,inhibition,[17]; at 0.5 µM,-56.2% (inactive)
same,inhibition,[17]; [19],-15.6%
same,inhibition,[17]; [20],-76.5%
same,inhibition,"[17]; single agent, at 0.05 µM",10.9%
same,inhibition,"[17]; single agent, at 5 µM",6.02%
